Among all 48,000 compounds or so, about 13,000 (27%) showed an effect of 50% or more. This is one part of the list.
Each molecule was assayed on Wolbachia pipientis (assay: Anti-Wolbachia Cell-Based Screen). Details: 5 µM.
Type: functional
Set-up: scale not given: in the data most compounds retested in dose-response had high values

Row | SMILES | Percent Effect [%]
1 | CC1CCCCN1S(=O)(=O)NCc1cccnc1OC1CCCC1 (stereo not drawn) | 2.179
2 | O=C(O)C(F)(F)F.O=C(O)C(F)(F)F.c1cn2c(n1)CN(CC1CC1)CC(CN1CCOCC1)C2 (stereo not drawn) | 13.29
3 | CCOc1ccccc1C(CC(=O)Nc1ccc(C)cn1)NC(C)=O (stereo not drawn) | -11.24
4 | Cc1ccc(CNCC2Cn3nnc(-c4cccc(F)c4)c3CO2)o1.O=C(O)C(F)(F)F (stereo not drawn) | -4.594
5 | CCC(=O)N1CCC(Cc2nccnc2Nc2ccccn2)CC1 | 7.091
6 | CC(Cn1cccn1)NC(=O)NCc1ccc(C(N)=O)cc1 (stereo not drawn) | 167.3
7 | CCCn1cnc2c1CN(S(=O)(=O)Cc1ccccc1)[C@H](C(=O)OC)C2 | -5.674
8 | CN(C)C(=O)N[C@@H]1CN(Cc2ccc3c(c2)OCO3)[C@@H]2CCCO[C@@H]21.O=C(O)C(F)(F)F | -22.69
9 | CC(C)[C@H]1CN(Cc2ccccn2)C[C@@H]1NS(=O)(=O)C1CC1 | -5.384
10 | Cc1nc(NCc2cccc(F)c2)cc(C2CCNCC2)n1.Cl | 92.9
11 | Cc1nn(C)cc1S(=O)(=O)N(C)[C@@H]1CCC[C@@H](n2ccnc2)[C@@H]1O | 94.74
12 | CC(C)NC(=O)NCCCc1cccc(F)c1 | -3.402
13 | O=C(O)C(F)(F)F.c1cnc(N2CCO[C@H]3[C@H](OCCN4CCCC4)CC[C@@H]32)nc1 | -8.905
14 | CN1C(=O)[C@H](OC(N)=O)[C@@H](C(=O)Nc2ccccc2)C12CCNCC2 | 104.3
15 | Cc1ccc(-c2nc(CN3CCOC(Cn4cccn4)C3)co2)cc1 (stereo not drawn) | 108.6
16 | C1CC(CN2C[C@H]3CC[C@@H]2CN(Cc2noc(C4CCCC4)n2)C3)C1 | -8.86
17 | Cl.Cn1nc(C2CCCN(Cc3cccc(F)c3)C2)c2nccnc21 (stereo not drawn) | 5.539
18 | Cc1cc(C(F)(F)F)cc(=O)n1CCCn1cnnn1 | -2.026
19 | O=C(Cc1cccc(O)c1)N1CCC2(CC1)c1ccccc1CC2O (stereo not drawn) | -3.302
20 | CC(C1CC1)N(C)C(=O)c1cnc(-c2ccc3c(c2)OCO3)s1 (stereo not drawn) | -9.871
21 | O=C(CN1CCCC(c2ncc[nH]2)C1)NCC(F)(F)F (stereo not drawn) | -4.538
22 | Cc1cc(C)n(Cc2ccc(-c3noc(C(=O)NCCCO)n3)cc2)n1 | 113.7
23 | CN(C)CCCn1ccc(-c2cccc(-c3ccccn3)c2)n1 | -1.271
24 | CC(NC(=O)NCc1ccccn1)c1cccs1 (stereo not drawn) | 95.38
25 | COc1ccc(CNC[C@H]2Cn3ccnc3CO2)cn1 | -7.877

Row | SMILES | Percent Effect [%]
26 | CCCNC(=O)N1CCC(Oc2cc(C)ccc2F)(C(=O)O)CC1 | -9.891
27 | c1cn(CC2CCOCC2)c(-c2cc(CN3CCCC3)cs2)n1 | 5.864
28 | Cc1noc([C@@H]2C[C@H]3OCC[C@H]3N(CC3CCCC3)C2)n1.O=C(O)C(F)(F)F | -10.41
29 | O=C(CCc1nccs1)N1CCC(N2CCNC2=O)CC1 | -13.84
30 | CCN1CCCN(c2ncccc2C(=O)N2CCCCC2)CC1 | -13.17
31 | CN1CCN(Cc2nc3c(s2)CCCC3)[C@H]2CS(=O)(=O)C[C@H]21 | -12.07
32 | CCn1ncnc1CN1CCc2[nH]cnc2C1Cc1ccccc1 (stereo not drawn) | -1.907
33 | O=C(c1ccccc1O)N1CCn2c(nnc2C(F)(F)F)C1 | -8.527
34 | Cc1cc(-c2ccc(C(=O)O)cc2)nc(C2CCN(C(C)C)CC2)n1 | 108.9
35 | CCc1ccc(CN2CCN(c3ccc(C(N)=O)cn3)CC2)nc1 | 17.95
36 | CS(=O)(=O)NCCCn1ccc2ccccc21 | 3.407
37 | O=C(NCCN1CCC(c2cccs2)CC1)Nc1cccs1 | -15.35
38 | CC(=O)N1CCN(Cc2nnc(C(C)(C)C)o2)CC1 | -8.386
39 | COCCN1CCCC12CCCN(c1nncs1)C2 (stereo not drawn) | 14.36
40 | Cc1nn(CC(C)C)c(N(C)C)c1CNCCCNS(C)(=O)=O | 11.35
41 | CC(C)=CCN1CCC2(CC1)CC(=O)N(Cc1cc(F)cc(F)c1)C2 | 132.9
42 | CNC(=O)NC(=O)CN(C)C(c1cccnc1)c1ccc(F)cc1F (stereo not drawn) | -23.22
43 | c1ccc(-c2nc(CN3CCOC(Cn4cccn4)C3)no2)cc1 (stereo not drawn) | -5.165
44 | Cn1cc(CN2CC[C@@H]3[C@@H](CCC(=O)N3CC3CCNCC3)C2)cn1 | -8.948
45 | COC(=O)CNc1cc(C(=O)NCC(F)(F)F)cc(F)c1C | 5.099
46 | CC(CNS(C)(=O)=O)c1ccc(F)c(F)c1 (stereo not drawn) | 0.4429
47 | Cc1cncc(C2CCCN(C(=O)c3cnco3)C2)n1 (stereo not drawn) | 133.2
48 | Fc1ccc(OC2CCN(Cc3nnc(-c4ccco4)o3)CC2)cc1 | 0.5253
49 | CN(CCN1CCCCCC1)Cc1cnc(N)nc1 | -0.8813
50 | CN(C)S(=O)(=O)N1CCCC(c2nccn2Cc2cccnc2)C1 (stereo not drawn) | -1.241

Row | SMILES | Percent Effect [%]
51 | COc1ccc(NC(=O)C2CCOC2)c(N2CCN(C(C)=O)CC2)n1 (stereo not drawn) | 4.465
52 | O=C(CCc1cccs1)N1CCc2[nH]nc(COc3ccccc3)c2C1 | 98.05
53 | CCN(C(C)=O)c1nc(CN2CCCCC2Cn2cncn2)cs1 (stereo not drawn) | 113.4
54 | CSc1cc2c(cc1NC(=O)N(C)Cc1ccncc1)OCCO2 | -3.541
55 | CC(C)OCCCNC(=O)CS(=O)(=O)Cc1ccc(C(C)C)cc1 | 60.49
56 | c1cc(CN2CCC(c3ccnc4nccn34)C2)ccn1 (stereo not drawn) | 128.4
57 | CCn1cnnc1C1CCN(C(=O)c2cc3c(s2)CCC3)CC1 | -8.588
58 | CN1CCC(N(C)C(=O)c2cnc3c(cnn3C3CCCC3)c2)CC1 | 105.6
59 | Cn1nc(C2CCNCC2)c2c(C(=O)NC3CC3)cc(C3CC3)nc21 | 128.7
60 | CN(C)CCN1CCCC12CCN(C(=O)c1ccco1)CC2.O=C(O)C(F)(F)F.O=C(O)C(F)(F)F | 96.22
61 | Cc1nc(-c2cccs2)ccc1C(=O)N1CCN(CC(C)O)CC1 (stereo not drawn) | 6.494
62 | Cc1nccn1CCCN1CCC(c2nccn2CC2CCC2)CC1 | 81.99
63 | CC(C)NC(=O)[C@@H]1CC[C@@H]2[C@@H](CCN2Cc2ccc3ccccc3n2)O1.O=C(O)C(F)(F)F | -12.2
64 | CCn1ccnc1CN1CCN(Cc2ccc(C#N)cc2)CC1 | -17.04
65 | O=C(Cn1cccnc1=O)NC(Cc1ccsc1)c1ccccn1 (stereo not drawn) | -0.3817
66 | O=C(CN1CCCCCC1)NCCSc1cnn[nH]1 | -5.638
67 | CC(=O)N1CCOC(c2c(C(=O)NC(C)(C)C)sc3ccccc23)C1 (stereo not drawn) | 161.4
68 | Cc1cc(C)n(C2CN(CC(=O)NC3CCOCC3)C2)n1 | -6.139
69 | c1ccc(OCCCN2CCOC(CNc3cccnn3)C2)cc1 (stereo not drawn) | 96.43
70 | O=C1CO[C@H](c2ccc(NS(=O)(=O)Cc3ccccc3)cc2)[C@@H](CO)N1 | -3.508
71 | Cc1noc(CNc2cc3c(cc2Cl)OCCCO3)n1 | 2.534
72 | CCc1ccc(-c2nn3c(nc2=O)-c2ccccc2NC3C(=O)O)cc1 (stereo not drawn) | -8.075
73 | CC(c1nc(C2CC2)no1)N1CCN(Cc2cccnc2)CC1 (stereo not drawn) | 9.745
74 | CCOCCC(=O)NC(c1noc(C)n1)c1ccccc1F (stereo not drawn) | -21.83
75 | CN1C(=O)CC(C(=O)O)C12CCN(Cc1ccc(F)cc1Cl)CC2 (stereo not drawn) | 0.7528

Row | SMILES | Percent Effect [%]
76 | Cc1cnn(CC2CCCN2C(=O)c2ccc3nnc(C)n3c2)c1 (stereo not drawn) | -11.91
77 | O=C(NCCC1CN(C2CCCC2)CCO1)c1c[nH]c(=O)[nH]c1=O (stereo not drawn) | 104.1
78 | CCCn1cnnc1CNC(=O)C1COc2cc(OC)ccc2C1 (stereo not drawn) | -15.52
79 | O=C(CCN1CCSCC1c1ccccc1)N1CCOCC1 (stereo not drawn) | 2.279
80 | CN(C)CCOCc1nnc2n1CCN(CC1CC1)CC2.O=C(O)C(F)(F)F.O=C(O)C(F)(F)F | 103.3
81 | O=C(NC1CCS(=O)(=O)C1)N1CCN(c2cnccn2)CC1 (stereo not drawn) | 3.203
82 | Cn1ccnc1CN1CCC2(CC1)Cc1ccccc1CNC2=O.O=C(O)C(F)(F)F | 103.5
83 | COCc1nc(CN2CCOC(CN(C)c3cccnn3)C2)cs1 (stereo not drawn) | 6.806
84 | CC(C)C(=O)N1CCN(C(=O)c2cc(Cl)no2)[C@H]2CS(=O)(=O)C[C@H]21 | -5.437
85 | COc1cccc(CN2CCC3(CCN(C(=O)C4CC=CC4)CC3)C2)c1.O=C(O)C(F)(F)F | 2.015
86 | CCN(Cc1ccc(Cl)s1)S(=O)(=O)CC | -12.66
87 | CCC(NC(=O)C1CCN(S(=O)(=O)N(C)C)CC1)c1ccc(C)c(C)c1 (stereo not drawn) | -8.706
88 | CN(C)C(=O)COC[C@]12COC[C@H]1CN(Cc1ccoc1)C2 | -6.231
89 | COCCNC(=O)Cn1c(-c2ccc(Cl)cc2)nc(C)c(CCO)c1=O | 140
90 | CCN1CC(CN2CCOCC2)Oc2ncccc2C1=O (stereo not drawn) | 121.1
91 | N#CC1COCCN1C(=O)c1ccc2cc[nH]c2c1 (stereo not drawn) | 87.5
92 | Cc1cnn(CC2CCCCN2CC(=O)Nc2c(C)n[nH]c2C)c1 (stereo not drawn) | 8.734
93 | Cc1cc(C)n(CC2CN(Cc3nc(C)c(C)o3)CCO2)n1 (stereo not drawn) | 127.2
94 | Cc1ccc(OCCN(C)C(C)c2cccc(S(N)(=O)=O)c2)cc1 (stereo not drawn) | 121.8
95 | CC(=O)c1cc(Br)cc(F)c1OCC(=O)NC(C)C | 60.24
96 | COc1ccc(CN2CCOC[C@H](OCc3ccccc3)C2)cc1 | -4.744
97 | CCC(NC(=O)c1cc(CC(C)C)nn1C)c1cc(C)ccn1 (stereo not drawn) | 6.008
98 | Cc1occc1C(=O)N1CCn2cnc(COCC3CC3)c2C1 | -3.111

From ChEMBL document CHEMBL3988442, “University of Dundee, Small-Polar-MMV Screening Library” (2021)
